# The entries come from a sample that favours hits as a whole.
# VCAM1 pot – potentiators of TNFa-induced VCAM1 expression, primary screen, imaging, HUVEC, TNFa stimulus, immunofluorescence; HUVEC TNFa-stimulated VCAM-1 immunofluorescence, high-content imaging; scaled per plate to unstimulated/TNFa-only wells; activation, % at 2 µM; 93,000 tested, 0.19% active; AID 808, 2007;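 active = activation above the screen mean plus 3 SD, with well images confirming the hit on visual review, cut at about 28% in these data, passing the limit was not always enough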;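 also: signal is the number of cytoplasmic VCAM-1 stained grains per positive cell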
# VCAM1 pot conf – potentiators of TNFa-induced VCAM1 expression, confirmation, imaging, HUVEC, triplicate retest. shares compounds with VCAM1 pot. HUVEC TNFa-stimulated VCAM-1 immunofluorescence imaging. activation, % at 2 µM. 230 tested, under 10 active. AID 1034, 2008;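 active = activation above 30% in triplicate retests at 2 µM, then confirmed by visual review of the well images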;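 also: scaled per plate between unstimulated and TNFa-stimulated DMSO control wells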
# * hit, by the source's call; ? = inconclusive.
SMILES,VCAM1 pot,others
O=C(Nc1ccccc1)N1CCCc2ccccc21,10,
Cn1ccnc1SCC(=O)Nc1ccc2ccccc2c1,32,
CC(C)c1ccc(NC(=O)C(c2ccccc2)N2CCC3(CC2)OCCO3)cc1 (configuration not stated),-2,
CC1=CC(C)(C)N(C(=O)C(C)N2C(=O)c3ccccc3C2=O)c2ccc(C)cc21 (configuration not stated),-7,
CS(=O)(=O)N1CCCC(C(=O)NCc2ccc(F)cc2Cl)C1 (configuration not stated),-8,
Nc1ccccc1NC(=O)c1ccccc1,-2,
Cc1nc(-c2cccc(-c3noc(C)n3)c2)no1,-37,
CC(=O)c1c(N2CCC(C(N)=O)CC2)nc(=S)n(-c2ccccc2)c1C,1,
Cc1cccc(-c2nnc(-c3cccc(NC(=O)Cc4cccs4)c3)o2)c1,-4,
CCc1nnc(NC(=O)CSc2nnc(CSc3nc(C)cc(C)n3)o2)s1,-2,
Cc1ccc(-n2nc3c(c2NC(=O)c2c(-c4ccccc4Cl)noc2C)CSC3)cc1,0,
O=C(C1CCN(S(=O)(=O)N2CCCC2)CC1)N1CCCCC1,3,
Cn1c(=O)cc(OCC(=O)NC2CCCCC2)c2ccccc21,-26,
Cc1cc(C)n(-c2ccc(C(=O)OCC(=O)Nc3ccc(Cl)c(S(=O)(=O)N(C)C)c3)cc2)n1,0,
Cc1ccc(NC(=O)COC(=O)c2ccn(C)n2)cc1,?,VCAM1 pot conf=-18
CCOCCCNC(=O)C(NC(=O)c1ccc(=O)[nH]c1)c1ccccc1 (configuration not stated),6,
Cc1cc2ncn(-c3ncnc4scc(-c5ccccc5)c34)c2cc1C,8,
Cc1ccc(N(C)C(=O)N2CCN(S(=O)(=O)c3ccc(C)c(C)c3)CC2)cc1,-4,
COc1ccc(CNC(=O)CSc2nc(-c3ccccc3)cc(-c3cccs3)c2C#N)cc1,0,
Cc1ccc(C(C)NC(=O)/C(C#N)=C\c2c(C)[nH]c3ccccc23)cc1 (configuration not stated),52*,VCAM1 pot conf=-15
Cn1c(/N=C/c2c[nH]c3ccccc23)nc2ccccc21,-6,
COC(=O)C(C)Sc1nnc(-c2ccncc2)o1 (configuration not stated),-19,
Cn1c(NCc2c[nH]c3ccccc23)nc2ccccc21,-58,
COc1ccc(-c2c[n+]3c4n2CCCCC4=C(c2ccccc2)C3)cc1,0,
CCOC(=O)c1c(C)cccc1OCC(N)=O,-8,
SMILES,VCAM1 pot,others
Nc1c(Cl)cc(Cl)cc1C(=O)OCC(=O)NC1CC1,4,
CCC(CC)C(=O)NCCc1ccc(S(N)(=O)=O)cc1,-13,
C=CCNC(=O)c1onc(CSc2ccccc2CC)c1C(=O)O,1,
CCC(CC)C(=O)c1c[nH]c(C(=O)NCC2CCCO2)c1 (configuration not stated),-4,
COc1ccc2cc(CN(Cc3cccs3)Cc3nnnn3Cc3ccccc3)c(=O)[nH]c2c1,-1,
COCCNC(=O)C(OC(=O)c1cccs1)c1ccccc1 (configuration not stated),-3,
Cc1ccc(Cl)cc1NC(=O)CC(O)(C(F)(F)F)C(F)(F)F,38,
CCC(C)N1CCCCC1C(=O)Nc1c(C)cc(C)cc1C (configuration not stated),17,
Cn1c(CN2CCOCC2)nnc1SCC(=O)Nc1nccs1,-11,
O=C1C=C(O)CC(c2ccc(Cl)c(Cl)c2)C1 (configuration not stated),?,VCAM1 pot conf=-1
CN1CCN(S(=O)(=O)c2ccc(Br)c3nsnc23)CC1,-10,
CN(c1cccc(NC(=O)CN(c2ccc(C34CC5CC(CC(C5)C3)C4)cc2)S(C)(=O)=O)c1)S(C)(=O)=O,1,
N#Cc1nc(-c2ccc(OCc3ccccc3)cc2)oc1N1CCOCC1,-1,
CC(=O)c1ccc(NS(=O)(=O)c2cccc(C)c2)cc1,72*,VCAM1 pot conf=-8
CCN(CC)c1ccc(NC(=O)c2ccc(Br)o2)c(C)c1,8,
CSC1=C(C#N)C(c2ccc(C)s2)CC(=O)N1 (configuration not stated),0,
Cc1nonc1NCn1nnc2ccccc21,0,
Cc1ccc(-n2nnnc2-c2cnc(-c3cccnc3)nc2C(F)(F)F)cc1,52*,VCAM1 pot conf=-10
Cc1ccc(C(=O)C(OC(=O)COc2ccccc2C)c2ccccc2)cc1 (configuration not stated),0,
Cc1cccc(C)c1NS(=O)(=O)c1ccc(F)cc1,0,
CC(O)(CS(=O)(=O)Cc1ccccc1)C(=O)Nc1ccc(C(F)(F)F)cc1 (configuration not stated),2,
Cn1cnnc1SCCNS(=O)(=O)c1ccccc1,7,
CC1=C(C(=O)Nc2cc(C)ccc2C)C(c2cccs2)NC(=S)N1 (configuration not stated),52*,VCAM1 pot conf=-11
COc1cccc(OC)c1NC(=O)CN1CCC(NC(=O)c2cccc(F)c2)CC1,-100,
Cc1cccc(-n2c(SCc3cc(=O)n4c(C)cccc4n3)nc3[nH]ncc3c2=O)c1,0,
SMILES,VCAM1 pot,others
COCCNC(=O)C(c1ccccc1C)N(C(=O)Cn1nnc2ccccc21)c1cccnc1 (configuration not stated),-2,
CCOC(=O)c1ccccc1-c1csc(NS(=O)(=O)c2ccc(Cl)cc2)n1,-10,
CC(C)(C)NS(=O)(=O)c1ccc(NC(=O)C(Sc2ccccc2)c2ccccc2)cc1 (configuration not stated),11,
O=C(CNC(=O)c1ccco1)OCc1ccc(Cl)cc1,-23,
CCOC(=O)CC(=O)CSc1ccc2nnc(-c3ccc(F)cc3)n2n1,-1,
Cc1cc(C)c(OCC(=O)Nc2cccc(O)c2)cc1C,26,
COC(=O)C(NC(=O)c1ccc(C)cc1)(Nc1cccc(C)n1)C(F)(F)F (configuration not stated),-17,
CCN(C(=O)c1cccc(F)c1)c1ccccc1C,-9,
O=C(c1ccc(-n2cnnn2)cc1)N1CCCCC1,-2,
O=C(N1CCOCC1)N1CCN(S(=O)(=O)N2CCOCC2)CC1,22,
C/C(Sc1nnc(Cc2ccccc2)o1)=C(/O)c1ccccc1,6,
COc1ccc(OCC(=O)Sc2ccc(C)cc2)cc1,7,
C=C(C)CSc1nc(C)c(Cc2ccccc2)c(=O)[nH]1,-2,
Cc1c2cccn2cc[n+]1C,-24,
COc1ccc(NC(=O)/C(Cl)=C(/Cl)S(=O)(=O)Cc2ccc(C)cc2)cn1,-51,
Cc1cccc(NS(=O)(=O)c2ccc(C)c(C(=O)OCC(=O)Nc3cc(C)on3)c2)c1,-6,
CC1CCc2nc(NC(=O)C3CCCO3)sc2C1 (configuration not stated),-12,
CC(CO)Nc1nc(SCc2ccccc2)nc2sc3c(c12)CCC3 (configuration not stated),1,
Cn1c(SCCCC(=O)c2ccc(Br)cc2)nnc1-c1ccncc1,-7,
CC1CCCC(NC(=O)COC(=O)c2ccc3ccccc3n2)C1C (configuration not stated),-28,
COc1ccccc1C(=O)NC(CCSC)C(=O)NCC(c1ccco1)N(C)C (configuration not stated),10,
COc1cc(-c2nnc(CSc3nnc4nc(C)cc(C)n34)o2)cc(OC)c1OC,-1,
O=C(O)c1ccccc1C(=O)N1CC=C(c2ccccc2)CC1,5,
c1ccc(-n2ncc3c(NCc4ccco4)ncnc32)cc1,-6,
Cc1ccc(OC(=O)CCC(=O)OCCCC(F)(F)C(F)(F)F)cc1,?,VCAM1 pot conf=-8
Clc1ccc(COc2ccccn2)cc1Cl,-8,
COc1ccc(C)cc1NC(=O)CN(Cc1nnc(-c2ccc(Cl)cc2)o1)C1CCCC1,-1,
